Reference: PubChem BioAssay (EPA / NIEHS)
Results filed as inconclusive are left out. Activity calls are given as the source filed them. Rule for the calls: active = hit-call score of the fitted dose curve at least 0.9, where 1 is the maximum; inconclusive = response in the unintended direction; inactive = score below 0.9.

test: Tanguay_ZF_120hpf_OTIC_legacy: (Legacy) Oregon State University Tanguay Lab 120 Hour Post-fertilization zebrafish Assay for Otic Vesicle Malformation (AID 2283639)
Method: Tanguay_ZF_120hpf_legacy is a whole embryo, multiplexed endpoint assay using zebrafish larvae exposed for 120 hours post fertilization on a 96-well plate.Tanguay_ZF_120hpf_OTIC_legacy is one of one assay component(s) measured or calculated from the Tanguay_ZF_120hpf_legacy assay. It is designed to make measurements of zebrafish development as detected with brightfield microscopy of developing zebrafish embryos.Data from the assay component Tanguay_ZF_120hpf_OTIC_legacy was analyzed into 1 assay endpoints. This assay endpoint, Tanguay_ZF_120hpf_OTIC_legacy, was analyzed in the positive analysis fitting direction relative to DMSO as the negative control and baseline of activity. Using a type of morphology reporter, gain-of-signal activity can be used to understand changes in developmentals as they relate to the whole embryo. To generalize the intended target to other relatable targets, this assay endpoint is annotated to the zebrafish development intended target family, where the subfamily is otic vesicle morphogenesis.
Zebrafish husbandry: Tropical 5D wild-type adult zebrafish were housed in at an approximate density of 1000 per 100 gallon tank at the Sinnhuber Aquatic Research Laboratory, Oregon State University, Corvallis, OR. Each tank was kept at standard laboratory conditions of 28C on a 14-h light/10-h dark photoperiod in fish water consisting of reverse osmosis water supplemented with a commercially available salt (Instant Ocean). Spawning funnels were placed into the tanks the night prior, and embryos were collected and staged. […] Ten microliters of each row of dilution plate 2 was added to 2 exposure plates. The final DMSO concentration used was 0.64% (vol/vol). Thirty-two embryos were also exposed to 5uM trimethyltin chloride (positive control). Plates were sealed to prevent evaporation and foil covered to reduce light exposure and kept in a 28C incubator. Embryos were statically exposed until 120 hpf. At 24 hpf, embryos were assessed for photomotor response using a custom photomotor response analysis tool (PRAT) and for developmental toxicity endpoints (MO24: mortality at 24 hpf, DP: developmental progression, SM: spontaneous movement, and NC: notochord distortion). At 120 hpf, locomotor activity was measured using Viewpoint Zebralab and assessed for 18 endpoints. Zebrafish acquisition and analysis program (ZAAP), a custom program designed to inventory, acquire, and manage zebrafish data, was used to collect developmental endpoints as either present or absent (i.e., binary responses were recorded). If mortality occurred for an embryo (at either 24 or 120 hpf), the non-mortality endpoints were not measured.

| SMILES | AC50 | outcome |
| --- | --- | --- |
| COc1cc2c(c(OC)c1OC)-c1ccc(OC)c(=O)cc1[C@@H](NC(C)=O)CC2 | 25 µM (active) |  |
| C[C@]12C=CC(=O)C=C1CC[C@H]1[C@@H]3C[C@@H](O)[C@](O)(C(=O)CO)[C@@]3(C)C[C@H](O)[C@@]12F |  | inactive |
| O=C(O)c1cccc(C(=O)O)c1 |  | inactive |
| c1ccc(C(O[C@@H]2CCCN(CCc3ccc4c(c3)OCO4)C2)c2ccccc2)cc1 | 45.8 µM (active) |  |
| Cn1c(=O)c2[nH]cnc2n(C)c1=O |  | inactive |
| c1ccc2c(c1)-c1cccc3c1c-2cc1ccccc13 |  | inactive |
| O=C(O)c1cccc(C[C@@H]2COc3ccc(OCc4nc5cc(F)ccc5s4)cc3[C@@H]2O)c1 |  | inactive |
| CC(=O)c1ccccc1 |  | inactive |
| CCCCCCCCCCCCCCCCOS(=O)(=O)O |  | inactive |
| OC[C@H]1O[C@@](CO)(O[C@H]2O[C@H](CO)[C@@H](O)[C@H](O)[C@H]2O)[C@@H](O)[C@@H]1O |  | inactive |
| O=C(NO)C1(NS(=O)(=O)c2ccc(Oc3ccc(F)cc3)cc2)CCOCC1 |  | inactive |
| NC(=O)N1c2ccccc2C=Cc2ccccc21 |  | inactive |
| COCc1nnc(-c2ccc[n+]([O-])c2)n1-c1c(Cl)c(Cl)cc2[nH]c(=O)c(=O)[nH]c12 |  | inactive |
| O=c1[nH]cnc2c1ncn2[C@H]1CC[C@@H](CO)O1 |  | inactive |
| Cc1nccn1-c1ccc(Sc2cccc(C3(C(N)=O)CCOCC3)c2)cc1 |  | inactive |
| OC(CCl)CCl |  | inactive |
| CCOc1ccc2[nH]cc(C(=O)NCc3ccccc3)c(=O)c2n1 |  | inactive |
| CCCCCCOC(=O)CC(CC(=O)OCCCCCC)(OC(=O)CCC)C(=O)OCCCCCC |  | inactive |
| CC(C)C(=O)Nc1ccc([N+](=O)[O-])c(C(F)(F)F)c1 |  | inactive |
| CCCCC(CC)C(=O)OCCOCCOCCOC(=O)C(CC)CCCC (stereo not given) |  | inactive |

| SMILES | AC50 | outcome |
| --- | --- | --- |
| NC(N)=O |  | inactive |
| COS(C)(=O)=O |  | inactive |
| CC(C)CC(C)O (stereo not given) |  | inactive |
| CCc1ccc(O)c(C(C)(C)C)c1 |  | inactive |
| CCCCCCCCN(C)C |  | inactive |
| O=C1CN(N=Cc2ccc([N+](=O)[O-])o2)C(=O)N1 |  | inactive |
| OCCOCCOCCO |  | inactive |
| OCC(CO)(CO)CO |  | inactive |
| O=S1(=O)CCCO1 |  | inactive |
| O=C(O)[C@H](O)[C@@H](O)C(=O)O |  | inactive |
| Nc1ccn([C@@H]2O[C@H](CO)[C@@H](O)[C@@H]2O)c(=O)n1 |  | inactive |
| CCCOc1ccc(S(=O)(=O)N2CCN(CC)CC2)cc1-c1nc2c(CC)n(Cc3ccccn3)nc2c(=O)[nH]1 |  | inactive |
| c1ccc2ncccc2c1 |  | inactive |
| CCCc1ccccc1 |  | inactive |
| CCCC(CCC)C(=O)O |  | inactive |
| C[C@@H](Oc1ccc(CNC(=O)c2cccnc2Oc2ccc3c(c2)OCO3)c(F)c1)C(=O)O |  | inactive |
| Cn1cc[nH]c1=S |  | inactive |
| CCc1cccc(CC)c1N |  | inactive |
| Cc1ncc([C@@H](CCCCCCc2ccc3c(n2)NCCC3)CC(=O)O)cn1 |  | inactive |
| CCCCCCCC/C=C\CCCCCCCC(=O)OC[C@@H](O)[C@H]1OC[C@H](O)[C@H]1O |  | inactive |
